Z-score data for 35 molecules are collected here from PubChem BioAssay.

A short description of this assay: basal HepG2 mitochondrial membrane potential changes, profiling panel, cell-based, JC-1 fluorescence, 24 h, 100 nL compound (AID 1167). Further: test concentration not given here. Conditions: higher = more signal.
With `CCCC[C@@H](O)C1=C(COC)Cn2c(=O)n(-c3ccccc3)c(=O)n2[C@H]1CO`, the z-score was found to be 0.376.

As for `CCN(CC)c1ccc(N2CC=CC34O[C@@H]5C=CCOC(=O)[C@@H]5[C@H]3C(=O)N(CCCO)[C@@H]4C2=O)cc1` (stereo not given in full), the z-score is 0.432.

As to `COCCOC(=O)N1C(=O)[C@@]2(c3cc(C#CCC(C(=O)OC)C(=O)OC)ccc31)[C@H](c1ccc(OCCO)cc1)N1[C@H](c3ccccc3)[C@H](c3ccccc3)OC(=O)[C@H]1[C@@H]2C(=O)N1CCCCCCC1`, the z-score was determined as 0.119.

As to `CCOC(=O)C1=CC[C@@H](c2ccc(F)cc2)N(S(=O)(=O)c2ccc(C)cc2)[C@H]1c1ccc([N+](=O)[O-])cc1`, the z-score is 1.65.

For the molecule `COC(=O)c1c(CC[C@@H](CO)NC(=O)N[C@@H](Cc2ccccc2)Cn2cc(-c3cncn3C)nn2)oc(C(C)=O)c1C(=O)OC`, the z-score is -0.321.

On to `O=C(NCCO)C1=C[C@H](Oc2ccccc2I)[C@@H](O)[C@H](NCc2ccc(F)cc2)C1`, for which the z-score is -0.574.

In the case of `CCCCN1CC=CC23O[C@@H]4/C=C\CCC(C)OC(=O)C4[C@H]2C(=O)N(C(C)CO)[C@@H]3C1=O` (stereo not given in full), the z-score is -0.318.

Turning to `CC(C)C[C@@H]1NC(=O)C([C@@H](C)OCc2ccccc2)NC(=O)[C@@]23C(=O)N[C@@H](Cc4ccccc4)C2[C@H](C)[C@@]2(C)O[C@H]2C3/C=C/CC/C=C/CNC1=O` (stereo not given in full), the z-score was 2.

Regarding `COCCOC(=O)N1C(=O)[C@@]2(c3cc(C#CCCO)ccc31)[C@H](C(=O)N1CCc3cc(OC)c(OC)cc3C1)[C@H]1C(=O)O[C@H](c3ccccc3)[C@H](c3ccccc3)N1[C@@H]2c1ccccc1OCCO`, the z-score was determined as 0.228.

Regarding `COc1ccc([Si](C)(C)[C@H]2[C@H](CC(=O)N3Cc4ccccc4C[C@H]3CO)O[C@@]3(C(=O)N(Cc4cccc(N5C(=O)c6cccc7cccc5c67)c4)c4ccccc43)[C@@H]2C)cc1`, the z-score came out at 0.813.

The molecule `CN1C(=O)C2C(C1=O)C1C=C(c3ccc(CO)cc3)C2C(c2cccs2)N1C` (stereo not given) returned a z-score of 0.398.

On to `CC(C)CNC(=O)[C@@]1(C)c2ccccc2C(=O)N(Cc2cc(F)cc(C(F)(F)F)c2)[C@H]1c1ccc(CO)cc1`, for which the z-score is 0.455.

`COc1ccc([Si](C)(C)[C@H]2[C@H](CCO)O[C@@]3(C(=O)N(Cc4ccc(N5CCOC5=O)cc4)c4ccccc43)[C@@H]2C)cc1` displayed a z-score of 0.137.

As for `CCCC=C(CCC)[C@@H](NC(=O)c1ccco1)c1ccc(C(=O)OC)cc1`, the z-score is -4.88.

For `CO[C@H]1O[C@H](CO)[C@@H](OC(=O)Nc2ccc(C(F)(F)F)cc2)[C@H](OC(=O)Nc2ccccc2-c2ccccc2)[C@@H]1OC(=O)Nc1ccccc1-c1ccccc1`, the z-score is -0.58.

In the case of `CC[C@H](C)C(=O)O[C@H]1CC[C@]2(C)C3=C(CCC2C1(C)C)[C@]1(C)CC[C@H]([C@H](C)CCCC(C)C)[C@@]1(C)CC3` (stereo not given in full), the z-score came out at 2.01.

Turning to `COCCn1c(C(=O)N2CCCC2)cc2c1C[C@H]1CN(C(=O)c3ccccc3)[C@@](Cc3ccccc3)(C(=O)OC)[C@@H]21`, the z-score was 0.678.

The molecule `C[C@]1(C(=O)NCC(F)(F)F)c2ccccc2C(=O)N(Cc2ccc(OC(F)(F)F)cc2)[C@H]1c1ccc(CO)cc1` displayed a z-score of 0.756.

As to `CN(C)CCCNC(=O)[C@@H]1c2ccccc2C(=O)N(C2Cc3ccccc3C2)[C@H]1c1ccc(CO)cc1`, the z-score came out at 3.81.

`Cc1c(NC(=O)/C(C#N)=C/c2ccc(Cl)cc2)c(=O)n(-c2ccccc2)n1C` came in with a z-score of 0.497.

With `C=CCC(OC(C)=O)[C@@H]1[C@@H](N(Cc2ccc(-c3ccccc3)cc2)C(=O)c2cccc3ccccc23)c2cc(OCCCO)ccc2N1C(=O)c1ccc2ccccc2c1` (stereo not given in full), the z-score came to 1.91.

The molecule `COCCOC(=O)N1C(=O)[C@@]2(c3ccccc31)[C@H](c1ccc(OCCO)cc1)N1[C@H](c3ccccc3)[C@H](c3ccccc3)OC(=O)[C@H]1[C@@H]2C(=O)N1CCN(c2ncccn2)CC1` showed a z-score of 1.03.

The molecule `C=C(/C(=C/C[C@@H](OC(C)=O)c1ccccc1OCCO)c1cc(C(=O)OC)ccc1OC)C(C)C` gave a z-score of 0.605.

On to `CCCC[C@H]1OB(O)C[C@H]2C1=C(COC)C[C@H]1C(=O)C=CC(=O)[C@H]12`, for which the z-score was -2.01.

Take `COc1ccc(NC(=O)O[C@H]2[C@H](OC(=O)Nc3ccc4c(c3)OCO4)[C@H](OC(=O)Nc3ccc4c(c3)OCO4)[C@@H](OC)O[C@@H]2CO)cc1`: the z-score was -0.0127.

Consider `C=CCN1C(=O)[C@]2(O[C@H](CCO)[C@@H]([Si](C)(C)c3ccc(OC)cc3)[C@@H]2C)c2ccccc21`, for which the z-score is -3.42.

Turning to `COC(=O)[C@]1(CO)N=C(c2ccc(OCCCO)cc2)O[C@@H]1c1ccccc1CN=[N+]=[N-]`, the z-score is -0.253.

In the case of `COc1cccc(OC)c1C(=O)O[C@H]1[C@@H]2OC(=O)[C@H](Cc3cccc(Br)c3)C/C=C/C[C@@H](Cc3cccc(Br)c3)C(=O)O[C@H]2[C@@H](OC)O[C@@H]1CO`, the z-score was -3.42.

For the molecule `COCCOC(=O)N1C(=O)[C@@]2(c3cc(C#CC4(O)CCCCCC4)ccc31)[C@H](C(=O)NC[C@H](O)c1ccccc1)[C@H]1C(=O)O[C@H](c3ccccc3)[C@H](c3ccccc3)N1[C@@H]2c1ccc(O)cc1`, the z-score is -1.19.

Turning to `O=C1C2C=CC(C(O)c3ccc([N+](=O)[O-])cc3)N(Nc3ccccc3)C2C(=O)N1c1ccccc1` (stereo not given), the z-score was -2.59.

Regarding `C=C(CCCC)C(=O)CC[C@H](OC(C)=O)c1ccccc1OCCO`, the z-score came to 0.103.

With `C=C(COC)/C(=C/C[C@H](OC(=O)c1ccncc1)c1ccc(OCCO)cc1)c1cc(C(=O)OC)ccc1OC`, the z-score was determined as 1.37.

For `COC(=O)[C@@]1(Cc2ccc(OC)cc2)[C@@H]2[C@@H](CC(=O)[C@H]2CC(=O)C(=O)N2CCCC2)CN1C(=O)c1ccccc1`, the z-score stood at 0.74.

Regarding `CCOC(=O)C[C@H]1[C@H](OC(=O)c2ccc(-c3ccccc3)cc2)[C@@H](NC(=O)CC(C)C)c2cc(OCCCO)ccc2N1C(=O)Cc1ccc(OC)cc1`, the z-score was found to be 0.593.

For the molecule `C=CCN1C(=O)[C@]2(O[C@H](CCn3cc([C@H](O)c4ccccc4)nn3)[C@@H]([Si](C)(C)c3ccc(OC)cc3)[C@@H]2C)c2cc(N3C(=O)c4cccc5cccc3c45)ccc21`, the z-score turned out to be 2.24.
